Test results: PubChem BioAssay AID588795 (National Center for Advancing Translational Sciences (NCATS), 2011)
Several values for one entry are separate records, joined by “and”; a condition that tells them apart may be missing. Identical values can stand only once. Out of some 390,000 compounds screened, about 1,400 (0.36%) were called active. Roughly 2% stayed inconclusive and do not appear here. This is one part of a sample in which actives are shown more often than they occur. Calls follow the shape of the dose curve; as a rule, active = well fitted inhibition curve with a large enough effect; inconclusive = small, poorly fitted or top-dose-only effect; inactive = no such curve, though single readings can be large or run the other way.

The molecules below were run against Flap endonuclease 1 (Homo sapiens) (UniProt P39748) (assay: qHTS Assay for the Inhibitors of Human Flap endonuclease 1 (FEN1).). Settings: Recombinant FEN1 flap cleavage, fluorescence, 15 min; series mostly up to 114 µM.
Sequence of Flap endonuclease 1 (Homo sapiens) (P39748 whole entry, looked up): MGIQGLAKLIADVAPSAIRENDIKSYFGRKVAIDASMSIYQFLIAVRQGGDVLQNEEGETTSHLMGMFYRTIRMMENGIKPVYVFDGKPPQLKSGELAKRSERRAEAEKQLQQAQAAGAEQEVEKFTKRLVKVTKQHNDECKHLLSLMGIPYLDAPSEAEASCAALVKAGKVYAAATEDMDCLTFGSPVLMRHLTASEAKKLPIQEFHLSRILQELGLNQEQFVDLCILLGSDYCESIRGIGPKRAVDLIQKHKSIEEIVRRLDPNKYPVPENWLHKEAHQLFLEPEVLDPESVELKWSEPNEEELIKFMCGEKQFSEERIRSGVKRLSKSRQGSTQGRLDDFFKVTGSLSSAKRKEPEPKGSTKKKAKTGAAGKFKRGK
Summary of the method: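 With each library titrated from low to high concentration, compounds met 10 nM FEN1 for 15 min at room temperature before 50 nM substrate was added; readings at 0 and 15 min fed four-parameter Hill curve fits.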
Also: nearly all actives have a fitted effect of over 65% in size.
Potency is read from the fitted curve at half-maximal effect.

Potency, active:
CN(C)c1ccc(/C=C/c2sc3ccccc3[n+]2C)cc1 50.1 µM
CN(C(=O)COC(=O)c1cc(-c2ccco2)nc2ccccc12)C1CCS(=O)(=O)C1 (stereo not drawn) 50.1 µM
COc1ccc2[nH]c3c(C)c4cc[n+](C)cc4c(C)c3c2c1 2.24 µM
CCC(=C/c1sc2ccc3ccccc3c2[n+]1C)/C=C1\Sc2ccc3ccccc3c2N1C 12.6 µM
O=c1[nH]c2ccccc2n2c(-c3ccccc3)nnc12 79.4 µM and 20 µM
Cc1cccc(Oc2c([N+](=O)[O-])c(=O)n(C)c3ccccc23)c1 20 µM
Cc1nc(N=C(N)N)nc2c(C)cccc12 35.5 µM
COc1cccc(/C=N/Nc2ccc(S(=O)(=O)Nc3ccccc3C(=O)O)cc2[N+](=O)[O-])c1O 79.4 µM
Cc1ccc(NC(=O)CN2C(=O)C(c3ccc(F)cc3)=NC23CCCCCC3)c(C)c1 89.1 µM
c1ccc2cc3c(NCCN4CCOCC4)ccnc3cc2c1 17.8 µM
CN1C(=O)/C(=C/c2ccco2)SC1=Nc1cccc(C(=O)O)c1 50.1 µM

Potency, inactive:
C#CCOCCOCCOCCNc1nc(N2CCN(C(=O)[C@H](CCC(=O)O)n3cc(CN)nn3)CC2)nc(N2CCN(C(=O)[C@H](CCC(=O)O)n3cc(CN)nn3)CC2)n1
Cc1cccc(C2CC(=O)Oc3c2c(=O)n(C)c2ccccc32)c1 (stereo not drawn)
COc1cc2nc(N3CCCN(C)CC3)nc(NC(C)C)c2cc1OC
O=C(COC(=O)CCCN1C(=O)c2cccc3cccc(c23)C1=O)NC1CCS(=O)(=O)C1 (stereo not drawn)
O=S(=O)(Nc1cccc2cccnc12)c1cccc2cccnc12
O=C(c1ccco1)N(Cc1cccs1)c1ccc(O)cc1
Fc1ccc(-c2ccc(NCCN3CCOCC3)nn2)cc1
CNc1ccc(-c2nc(-c3ccco3)no2)cc1[N+](=O)[O-]
CCCCOc1ccc(CN2C(=O)C(=O)c3cc(Br)cc(C)c32)cc1OC
CCc1ccc(NC(=O)c2sc3nc4c(cc3c2N)CN(CC)CC4)cc1
CC(C)(C)c1ccc(S(=O)(=O)Nc2ccc(O)c(Sc3nc4ccccc4s3)c2)cc1
O=C(NCc1ccccc1)C(=O)NCC(c1ccco1)S(=O)(=O)c1ccc(Cl)cc1 (stereo not drawn)
C/C=C/NNC(=O)Cc1ccc(OC)cc1
CCOc1ccc(NC(=O)c2ncoc2-c2ccco2)cc1
Cc1ccc(C=O)cc1Cl
Cc1ccc(-c2nnc(SCC(=O)NCc3ccccc3)nc2-c2ccc(C)cc2)cc1
Cc1ccc(Nc2nnc(-c3ccc(C)c(S(=O)(=O)N4CCCCC4)c3)c3ccccc23)cc1
COc1ccc(CN(Cc2ccccc2)C(=O)c2ccc(O)cc2)cc1COc1ccc(NC(C)=O)cc1
Cn1cccc1/C=C1\SC(=S)N(NC(=O)c2ccc(Cl)cc2)C1=O
O=C(CCS(=O)(=O)c1ccccc1)N(Cc1cccnc1)c1nc2c(F)cccc2s1
O=c1cc(-c2ccccc2)n2c(SCc3ccccc3)nnc2[nH]1
COc1ccc(-c2c(C)c3ccc(O)c(CN4CCN(C)CC4)c3oc2=O)cc1OC
O=C(COC(=O)c1ccccc1OCCOc1ccccc1)Nc1cccc(Br)c1
CC(C)(C)OC(=O)N(Cc1ccco1)S(=O)(=O)c1ccccc1Br
C=COC(=O)N1CCN(/[N+]([O-])=N/Oc2ccc([N+](=O)[O-])cc2[N+](=O)[O-])CC1
CC(C)(C)OC(=O)N1CCC(c2c(C(=O)NCc3ccccn3)cnn2-c2ccc(F)cc2)CC1
CCc1nnc(NC(=O)c2cc(S(=O)(=O)N3CCCCC3)ccc2C)s1
Cc1ccc(S(=O)(=O)N2CCN(c3nc(-n4cnc5ccccc54)nc4ccccc34)CC2)cc1
O=C(c1cnn2c1NC(=C1CC1)C=C2C(F)F)N1CCc2ccccc2C1
COC(=O)CCCC1=CC2=CC(=O)C(C)(OC(=O)c3cccs3)C(=O)C2=CN1c1cccc(C#N)c1 (stereo not drawn)
CN=C1S/C(=C\c2c(OC)cc(OC)cc2OC)C(=O)N1C
COc1ccccc1NC(=O)CSc1oc(-c2ccco2)nc1S(=O)(=O)c1ccc(Br)cc1
C(=Nc1ccc(/C=C/c2ccnc3ccccc23)cc1)c1cc2c3c(c1)CCCN3CCC2
N#CC1=C(N)Oc2cc(O)ccc2C1C1CCCCC1 (stereo not drawn)
O=[N+]([O-])c1ccc(/C=C/c2ccc3cccnc3c2)cc1
O=C1c2ccccc2C(=O)N1c1ccc(S(=O)(=O)N2CCOCC2)c2ccccc12
CCCCCCC1(C)NC(c2ccc3c(c2)OCO3)=CC(c2ccccc2O)N1 (stereo not drawn)
COc1cc(OC)c(OC)cc1/C=C1\C=Cc2ccccc21
Cc1cc(-c2n[nH]c(=S)n2/N=C/C(Br)=C/c2ccccc2)n[nH]1
O=C(NCCSc1ccccc1)c1ccco1
S=c1[nH]nc(-c2cc(-c3ccsc3)n[nH]2)n1-c1ccccc1
CC1(C)CC(=O)c2cc(C(=O)NCc3ccccc3)c(=O)[nH]c2C1
COc1cc2nc(C#Cc3nc4cc(OC)c(OC)cc4[nH]3)[nH]c2cc1OC
CCOc1ccc(NC(=O)CSc2nnc3c(n2)[nH]c2ccc(S(=O)(=O)N4CCOCC4)cc23)cc1
O=C(CSc1nc(=O)n(Cc2cccnc2)c2c1CCC2)Nc1ccc(F)cc1F
Cc1csc[n+]1CCC1CCCCC1
COc1ccc(CCNC(=O)C(=O)NCC(c2ccco2)S(=O)(=O)c2cccs2)cc1OC (stereo not drawn)
